Assay outcomes as filed in PubChem.
CYP2C19 act – human CYP2C19 activators, primary screen, biochemical, luminescence; Cytochrome P450 2C19 (Homo sapiens), P33261; recombinant CYP2C19, luciferin-H EGE luminescence; active compounds read high; 0 = fully inhibited enzyme, 1 = untreated enzyme; activation factor at 5 µM; 96,000 tested, under 10 active;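 active = activation factor of at least 2 at 5 µM in the primary screen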
Target sequence (P33261 whole entry, looked up): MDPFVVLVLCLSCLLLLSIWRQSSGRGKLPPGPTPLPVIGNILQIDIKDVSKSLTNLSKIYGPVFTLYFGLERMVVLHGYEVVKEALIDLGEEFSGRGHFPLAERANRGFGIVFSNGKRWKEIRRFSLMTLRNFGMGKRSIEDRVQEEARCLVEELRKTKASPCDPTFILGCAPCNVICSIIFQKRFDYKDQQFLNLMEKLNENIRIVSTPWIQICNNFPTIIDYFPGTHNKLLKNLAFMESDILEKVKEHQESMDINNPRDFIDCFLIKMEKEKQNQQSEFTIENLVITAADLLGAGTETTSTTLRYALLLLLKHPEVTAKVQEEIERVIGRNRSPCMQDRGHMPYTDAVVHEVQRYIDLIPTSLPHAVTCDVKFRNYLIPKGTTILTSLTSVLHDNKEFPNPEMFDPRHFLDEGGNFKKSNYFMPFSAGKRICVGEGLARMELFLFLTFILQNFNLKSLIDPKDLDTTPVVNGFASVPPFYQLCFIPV
sEH inhibitor – soluble epoxide hydrolase inhibitors, primary screen, biochemical, human sEH. Bifunctional epoxide hydrolase 2 (Homo sapiens), P34913. 91,000 compounds, 0.34% hits. inhibition, % at 2 µM. recombinant human sEH enzymatic activity assay; in the data active = inhibition above about 80%
CYP2C19 inh – blockers of cytochrome P450 2C19 activity – biochemical, luminescence, ADME assay, primary screen; 96,000 compounds, 21% hits; CYP2C19 Supersomes, luciferin-H EGE luminescence, 30 min; AID 778, 2007; P33261; inhibition, % at 5 µM;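 active = CYP2C19 inhibition above a set limit at 5 µM in the primary screen, cut at about 50% in these data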
CYP2C9 inhib – blockers of cytochrome P450 2C9 activity – biochemical, luminescence, ADME assay, primary screen; P11712; CYP2C9 Supersomes, luciferin-H conversion; inhibition, % at 5 µM; 96,000 compounds, 20% hits; AID 777, 2007;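 active = blocking of liver enzyme CYP2C9 beyond about 50% at 5 µM, limit read from the data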
CYP2C9 act – human CYP2C9 activators, primary screen, biochemical, luminescence | 96,000 compounds, 1.4% hits | recombinant CYP2C9, luciferin-H conversion; active compounds read high; factor 1 = untreated enzyme, 0 = blocked | activation factor at 5 µM | AID 1024, 2008 | Cytochrome P450 2C9 (Homo sapiens), P11712;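 active = activation factor of 2 or more for CYP2C9 at a 5 µM dose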
sEH activator – soluble epoxide hydrolase activators, primary screen, biochemical, human sEH; Bifunctional epoxide hydrolase 2 (Homo sapiens), P34913; purified human sEH enzymatic activity, activator screen; activation, % at 2 µM; 91,000 compounds, 0.04% hits; AID 717, 2007; in the data active = activation above about 37%
Each line names hits and unclear results; the compound was inactive in the other large screens. This is a sample that favours compounds with a hit; in the whole collection about 27% have one here.

C=C(Cl)COc1ccc2c(CC)cc(=O)oc2c1	none
CCSC(=Nc1ccccc1)C1=C(O)COC1=O	none
COc1cc(CN2CCN(S(=O)(=O)c3ccc(F)cc3)CC2)cc(OC)c1OC	CYP2C19 inh 84
CCC(C)[C@H](NC(=O)OC(C)(C)C)C(=O)N/N=C/c1ccc2nccnc2c1 (stereo partly specified)	CYP2C9 inhib 54.8
COc1ccc(S(=O)(=O)NC(CC(=O)NCc2ccco2)C(C)C)cc1 (stereo unspecified)	CYP2C19 inh 61 (no result: sEH inhibitor, sEH activator)
COC(=O)c1cccc(NC(=O)CSc2nnc(COc3ccccc3)n2C)c1	none
COc1ccccc1N1CCN(C(=O)c2cc(-c3ccco3)on2)CC1	CYP2C19 inh 92, CYP2C9 inhib 76
CN(C)C(=O)COC(=O)/C=C/c1ccccc1[N+](=O)[O-]	CYP2C9 act 2.1
CCn1c(SCC(=O)Nc2ccccc2C(=O)OC)nnc1-c1cccc(C)c1	CYP2C19 inh 98.7, CYP2C9 inhib 68.0
O=C(CN1C(=O)CCS(=O)(=O)c2ccccc21)NCc1ccc2c(c1)OCO2	CYP2C19 inh 89.6 (no result: sEH inhibitor, sEH activator)
Cc1cccc(OCCC(=O)OCC(=O)N2CCc3ccccc32)c1	CYP2C19 inh 52.9
CCn1c(Cn2nnc(-c3ccccc3)n2)nnc1SCC(=O)Nc1ccc(C(C)=O)cc1	none
CCn1c(COc2cccc(C)c2)nnc1SCC(=O)Nc1cccc(C(=O)OC)c1	CYP2C9 inhib 56.4
O=C(c1ccc(C(=O)N2CCCc3ccccc32)s1)N1CCCc2ccccc21	CYP2C19 inh 50
Cc1cc(C)c(S(=O)(=O)N2CCN(c3ccc([N+](=O)[O-])c(NCC4CCCO4)c3)CC2)c(C)c1 (stereo unspecified)	CYP2C9 inhib 56
CN1CCN(C(=O)c2ccc(CN3CCOCC3)cc2)CC1	none (no result: sEH inhibitor, sEH activator)
COCCNC(=O)CSc1nnc2c(Cl)cc(Cl)cn12	none
CCOC(=O)c1c(N)sc(C(=O)N2CCCCCC2)c1C	CYP2C19 inh 80.8
COc1ccc2c(Cl)c(C(=O)NCCCn3ccnc3)sc2c1	CYP2C19 inh 98, CYP2C9 inhib 91
C/C(Cl)=C/Cn1c(NCCCn2ccnc2)nc2c1c(=O)[nH]c(=O)n2C	CYP2C19 inh 52, CYP2C9 inhib 90
COc1ccc(-c2nnn(CC(=O)N(CC(=O)NC3CCCC3)c3cccc(C)c3)n2)cc1OC	none (no result: sEH inhibitor, sEH activator)
CCN=C(N/N=C/c1ccc([N+](=O)[O-])cc1)SC	none
Cc1ccc2[nH]c(-c3cccc(N)c3)cc2c1	none
Cc1ccc(S(=O)(=O)NC(=O)NCc2ccccc2)cc1	none
O=C(CCN1C(=O)C2C3C=CC(C3)C2C1=O)N1CC(=O)N(CCc2ccccc2)C(=O)C1 (stereo unspecified)	none (no result: sEH inhibitor, sEH activator)
Cc1cc(Cl)c(S(=O)(=O)N2CCN(c3ccc(F)cc3)CC2)cc1OCC(N)=O	none
COC(=O)C1C(=O)NC(SC)=C(C#N)C1c1ccccc1 (stereo unspecified)	none
Cc1ccc(-c2nn(-c3ccccc3)cc2C2CC(c3cccs3)=NN2C(=O)CCCC(=O)O)cc1 (stereo unspecified)	CYP2C9 inhib 61.2
CCNC(=O)CN(c1ccc(CC)cc1)S(C)(=O)=O	none
Cc1ccc(CO/N=C\Cc2snc(Sc3ncc(C(F)(F)F)cc3Cl)c2C#N)cc1	CYP2C19 inh 51.7
CC1CN(C(=O)c2cccs2)CCN1C(=O)c1cccs1 (stereo unspecified)	CYP2C19 inh 96, CYP2C9 inhib 89 (no result: sEH inhibitor, sEH activator)
COc1ccc(N(CC(=O)NCc2cccc(OC)c2)S(=O)(=O)c2c(C)noc2C)cc1	CYP2C19 inh 92, CYP2C9 inhib 64 (no result: sEH inhibitor, sEH activator)
O=C(Nc1ccc(Cn2cccn2)cc1)c1ccc(COc2cccc(Br)c2)cc1	CYP2C19 inh 57, CYP2C9 inhib 83
COc1cc(C)c(S(=O)(=O)N2CCCC2)cc1C	CYP2C19 inh 88
Cc1ccc(CNC(=O)CN2C(=O)C3(OCCCO3)c3ccccc32)cc1	CYP2C19 inh 62
N#Cc1c(N)nc(N2CCCC2)c(C#N)c1-c1ccc(Cl)cc1	none (no result: sEH inhibitor, sEH activator)
CN(C)CCCN1C(=O)c2oc3ccc(F)cc3c(=O)c2C1c1cccnc1 (stereo unspecified)	none (no result: sEH inhibitor, sEH activator)
